64 compounds from ChEMBL document CHEMBL4888484, “Replenishing the malaria drug discovery pipeline: Screening and hit evaluation of the MMV Hit Generation Library 1 (HGL1) against asexual blood stage Plasmodium falciparum ,using a nano luciferase reporter read-out” (2022) can be followed below.

A word on the % Inhibition: it is the relative decrease from the control value, in per cent.

This experiment relates to Plasmodium falciparum. Nature of the experiment: Confirmatory screen in NF54 pLDH assay, in single point, at 2uM, 72h. Format: functional, Erythrocyte. The note with it: timepoint 72 hour.

Where “and” joins values, the source holds several entries; their conditions need not be identical. Equal entries are not always repeated. Out of some 4,800 compounds screened, about 410 (8.5%) showed an effect of 50% or more. What follows is part of a selection rich in strong results, with near analogues and random picks from the rest.

For the compound `COc1cc(Br)cc(C#N)c1O`, the “% Inhibition” value is reported as 9%.
Same read-out and setting: with `COc1cc(C(=O)Nc2nnc(-c3ccc(C)s3)[nH]2)on1` the figure was 9%.
On to `O=C(Nc1onc2c1CCC2)c1ccc2ccccc2c1`, for which the “% Inhibition” value stood at 41%.
The same measure, in the same setting: next, `Oc1ccc2cc(CN3CCC[C@H](CN4CCCC4)C3)ccc2c1`: 97%.
On the same count and under the same terms, next, `O[C@@H](CNCc1ccsc1C(F)(F)F)c1cc(Cl)c2c(c1)OCCO2`: 29%; `CN(C)CCN(C)c1ccc(Br)cc1NCc1cncn1C`: 39%.
Regarding `O=C(CCc1ccc(Cl)c(C(F)(F)F)c1)N1CC[C@H](N2CCc3ccccc3C2)C1`, the “% Inhibition” value was 45%.
With `Cc1ccc(N2C(=O)C[C@]3(CC3(c3ccccc3)c3ccccc3)C2=O)cc1`, the “% Inhibition” value was 6%.
As for `CCN1CCN(C(=O)c2ccccc2N2CCC(NC(=O)c3cccc(Br)c3)CC2)CC1`, the “% Inhibition” value is recorded as 40%.
On to `COc1ccc(NC(=O)[C@@H]2COCC(=O)N2Cc2ccc(C)cc2)cc1`, for which the “% Inhibition” value is 7%.
As for `CN(Cc1ccc(F)cc1Cl)[C@H]1CCc2nnc(C3CCOCC3)n2CC1`, the “% Inhibition” value is on record as -4%.
For the compound `Cc1nn(C)c(Cl)c1CNC[C@@H](c1ccsc1)N(C)C`, the “% Inhibition” value was 9%.
Take `CC[n+]1ccc(-c2ncc(-c3ccc(C(C)(C)C)cc3)o2)cc1`: the “% Inhibition” value is reported as 55%.
Turning to `Cc1ccc(NC(=O)c2c(C)nc3sc(C(=O)NCc4ccccc4)c(N)c3c2-c2ccccc2Cl)c(C)c1`, the “% Inhibition” value came out at 87%.
`Cc1cc(CS(=O)(=O)[C@@H](C)C(=O)NCC(C)C)on1`: the “% Inhibition” value is given as 12%.
In the case of `COc1ccc(NS(=O)(=O)c2ccc(NC(=O)CN(c3ccc(F)cc3)S(C)(=O)=O)cc2)cc1`, the “% Inhibition” value is 12%.
As to `CCCNC(=O)C[C@H](C)CC(=O)NCCc1ccc(OC)c(OC)c1`, the “% Inhibition” value is 14%.
Turning to `CN1N=C(C(=O)NC2CCC3CCCCC3C2)CCC1=O` (centres undefined), the “% Inhibition” value worked out at -20%.
Still for that read-out and setting: next, `Cc1nc2cc3c(cc2n1CC(=O)Nc1ccc(Cl)cc1)OCCCO3`: 15%; `COc1cc(NC(=O)Cn2c(=O)n(C)c(=O)c3c2c(-c2ccccc2)cn3C)cc(OC)c1OC`: -8%.
With `COCCNc1nc(-c2ccccc2OC)c2c(N)n(-c3ccc(F)cc3)nc2n1`, the “% Inhibition” value was found to be -5%.
Still for that read-out and setting: with `CCN1C(=O)CN(C(=O)c2cccc(C)c2)CC12CCOCC2` the figure was 9%; with `CCc1ccc(C(=O)N2CC[C@H](CC(=O)NCc3ccccc3)C2)cc1`, 10%.
For `c1cc2c(cc1[C@H]1NCCCCCCO1)OCO2`, the “% Inhibition” value is on record as -5%.
As to `Cc1c(C(=O)N2CC[C@H](CC(C)(C)C)C2(C)C)nnn1-c1cnn(C)c1`, the “% Inhibition” value was -9%.
In the case of `CCn1cc(Cl)c(C(=O)N2N=C3/C(=C/c4ccc5c(c4)OCO5)CCCC3C2c2ccc3c(c2)OCO3)n1` (centres undefined), the “% Inhibition” value came out at 8%.
As for `O=C(O)c1ccc(N(C(=O)c2ccc3c(c2)OCO3)C(=O)c2ccc3c(c2)OCO3)cc1O`, the “% Inhibition” value is reported as 15%.
For `O=C(CN1C=CCC=C1c1nc(-c2ccc(Br)cc2)cs1)c1ccccc1`, the “% Inhibition” value was 46%.
For the compound `CNC(=O)C(=O)Nc1ccccc1C(F)(F)F`, the “% Inhibition” value was determined as 9%.
On to `Cc1noc(-c2csc(-c3c[nH]cn3)n2)n1`, for which the “% Inhibition” value was -1%.
On to `CCC1CCCC(NS(=O)(=O)CCC(C)(C)C)C1` (centres undefined), for which the “% Inhibition” value is reported as -12%.
As to `Cc1cnccc1NCCNCc1cccc(O)c1Cl`, the “% Inhibition” value worked out at 101%.
Still for that read-out and setting: with `CN1CCN(c2nc(O)c3c(n2)NC(=O)C[C@H]3c2c(F)cccc2Cl)CC1` the figure was -6%; with `CC(C)CN1C(=O)CC[C@@H](C(=O)NCCCN2CCOCC2)[C@@H]1c1cccnc1`, -17%; with `CC[C@H]1Cn2c(C(=O)NC3CCCC3)cc3c(Cl)ccc(c32)O1`, -11%.
Regarding `CCn1cc(C(=O)N(C2CCCCC2)C2CCCCC2)c(C)n1`, the “% Inhibition” value is listed as -13%.
The same measure, in the same setting: next, `CCCOC(=O)c1cc(NC(=O)c2ccc3ccccc3c2)ccc1N1CCOCC1`: -11%.
Still for that read-out and setting: with `COc1ccc2c(c1)CN(C(=O)C1CC3CCC1C3)CC2` (centres undefined) the figure was 11%.
Turning to `O=C(N[C@@H](Cn1nccn1)c1ccccc1)c1cc(Br)ccc1Cl`, the “% Inhibition” value is recorded as 75%.
Turning to `CNC(=O)CNC(=O)c1cccc(Cl)c1`, the “% Inhibition” value was 12%.
In the case of `Cc1cc(CCC(=O)Nc2nnn[nH]2)ccc1Br`, the “% Inhibition” value is 10%.
On to `Cc1cc(C(=O)N2CCC3(CCNCC3)CC2)ccc1F`, for which the “% Inhibition” value is recorded as 7%.
Turning to `O=C(/N=C(/c1ccccc1)N1CCCCC1)C(F)(F)C(F)(F)C(F)(F)C(F)(F)C(F)(F)C(F)(F)F`, where the note is “2 µM”, the “% Inhibition” value is 1% and 0%.
On to `Cc1cc(NC(=O)c2ccccn2)n(-c2nc3ccccc3o2)n1`, for which the “% Inhibition” value was 93%.
Regarding `Cc1ccc(NS(=O)(=O)c2ccc(NC(=O)CN(c3cc(Cl)ccc3C)S(C)(=O)=O)cc2)cc1C`, the “% Inhibition” value turned out to be -13%.
Same read-out and setting: next, `Cc1cc2nnc(-c3nc4ccccc4[nH]3)c(N)n2n1`: -2%.
`Cc1c(-c2ccc(F)cc2)[nH]c2ccc(CNc3nccc(N(C)C)n3)cc12`: the “% Inhibition” value worked out at 50%.
On to `OC(CNC1CCCNc2ccccc21)c1ccc(Cl)s1` (centres undefined), for which the “% Inhibition” value was 51%.
As to `CCCOc1ccc(Nc2cc(C)nc3ccc(Cl)cc23)cc1`, the “% Inhibition” value is listed as 63%.
On the same count and under the same terms, with `O=C(Cc1ccc(F)cc1)N[C@H](c1ccccc1)C1CC1` the figure was 2%; with `Cc1c(C(=O)Nc2cccc(S(=O)(=O)NC3CC3)c2)cnn1C`, 12%; with `COc1ccc(NC(=O)[C@@H](c2cc(OC)c(OC)c(OC)c2)N(Cc2ccccc2)C(=O)Cn2nnc3ccccc32)cc1`, -15%.
With `CO[C@@H](CNC(=O)c1nc2n(n1)-c1ccccc1S(=O)(=O)N2)c1ccccc1`, the “% Inhibition” value came to 0%.
With `COC(=O)c1ccccc1NC(=O)NCCn1nnc2cc(S(=O)(=O)N(C)C)ccc21`, the “% Inhibition” value is on record as 32%.
Regarding `Cc1ccnc(N2CCN(S(=O)(=O)Cc3ccon3)CC2)c1`, the “% Inhibition” value amounted to 15%.
In the case of `COc1ccccc1NC(=O)CC1CS(=O)(=O)CC1CC(=O)Nc1ccccc1OC` (centres undefined), the “% Inhibition” value is on record as 13%.
In the case of `CCn1cc(Cl)c(-c2nnc(-c3cccs3)o2)n1`, the “% Inhibition” value was determined as 0%.
As for `Cc1nc(CNS(=O)(=O)Cc2ccc(F)c(Cl)c2)sc1C`, the “% Inhibition” value came to 3%.
As for `Cc1ccccc1S(=O)(=O)N1CCN(c2c(C)n(-c3ccccc3)c(=O)n(CC(C)C)c2=O)CC1`, the “% Inhibition” value came to 14%.
Still for that read-out and setting: next, `COc1cccc(S(=O)(=O)N(C)[C@H]2CCc3n[nH]c(=O)n3CC2)c1`: 1%; `Cc1ccc(OCC(=O)Nc2ccc(N3CCn4c(nc5ccccc54)C3)cc2Cl)cc1`: -20%; `Cn1cc(NC(=O)Nc2cccc(OCC(F)F)n2)cn1`: -7%.
For the compound `COc1cc2c(cc1Cl)-n1cccc1C1(CCNCC1)N2`, the “% Inhibition” value is reported as -15%.
Take `CC(C)n1ccc(CN2CCC[C@H](c3cc(C(F)(F)F)[nH]n3)C2)n1`: the “% Inhibition” value came out at 1%.
